Several values for one entry are separate records, joined by “and”; a condition that tells them apart may be missing. Equal values may be shown once. Where a name gives a salt, the structure may show the parent alone. ± gives the standard deviation of the averaged measurements.

The first assay concerns Molm13. Description: cell viability relative to DMSO control (bortezomib = 0%); higher = less growth inhibition. The following applies: 10 nM; 72 h. The essentials:
(§1)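 Using 384-well plates, a set of 679 approved and investigational compounds was tested once at 10 nM against acute myeloid leukemia cells (1000 cells per well in 50 µL) over 72 h, with the whole screen done in duplicate. Viability readout relied on CellTiter-Glo luminescence measured on an EnVision reader. For each plate, linear regression mapped values between positive-control-treated cells at 0% and DMSO-treated cells at 100%.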
For `Nc1cccc(-c2cc3c(Oc4cccc(O)c4)ncnc3[nH]2)c1`, the cell viability was determined as 101 ± 14%.
The same measure, in the same setting: next, `CC(CCc1ccccn1)(CCc1ccccn1)C(=O)c1ccccc1`: 112 ± 14%.
In the case of `Cc1ncc(CO)c(CO)c1O` [Pyridoxine], the cell viability worked out at 95.3 ± 26%.
On the same count and under the same terms, next, `c1ccc2c(-c3cnn4cc(-c5ccc(N6CCNCC6)cc5)cnc34)ccnc2c1`: 98 ± 20%; `COc1cc2ncnc(Oc3cccc(NC(=O)Nc4cc(C(C)(C)C(F)(F)F)on4)c3)c2cc1OC`: 115 ± 3.7%.
The same measure, in the same setting: the figure for `O=S(=O)(c1cccc2cnccc12)N1CCCNCC1` [HA-1077 (hydrochloride)] is 105 ± 14%; for `C[C@H]1Oc2cc(cnc2N)-c2c(nn(C)c2C#N)CN(C)C(=O)c2ccc(F)cc21` it is 115 ± 8.8%.
On the same count and under the same terms, next, `C[N+](C)(C)CC(=O)O` [Betaine hydrochloride]: 86.4 ± 9.4%; `N#C/C(=C(/N)Sc1ccc(N)cc1)c1ccccc1C(F)(F)F`: 108 ± 28%; `CCc1cc2c(=O)c(-c3nc4ccccc4s3)coc2c(CN2CCCCC2)c1O`: 129 ± 34%.
On to `CC(=O)c1c(C)c2cnc(Nc3ccc(N4CCNCC4)cn3)nc2n(C2CCCC2)c1=O`, for which the cell viability was 89.3% and 111%.
For the molecule `COC(=O)[C@]12CCC(C)(C)C[C@H]1[C@H]1C(=O)C=C3[C@@]4(C)C=C(C#N)C(=O)C(C)(C)[C@@H]4CC[C@@]3(C)[C@]1(C)CC2` [Bardoxolone Methyl], the cell viability turned out to be 102 ± 6.8%.
The same measure, in the same setting: the figure for `Cn1cc(C2=C(c3cccc(N)c3)C(=O)NC2=O)c2ccccc21` is 114.2 ± 0.55%; for `COc1cc2c(cc1OC)-c1[nH]nc(Nc3cccc(F)c3)c1C2` it is 120 ± 23%; for `Cc1c(F)cc(C(=O)NC2CC2)cc1-c1ccc(C(=O)NCC(C)(C)C)cn1` it is 92.1 ± 8%.
For `CNS(=O)(=O)C[C@H]1CC[C@H](N(C)c2[nH]cnc3nccc2-3)CC1` [Oclacitinib], the cell viability was found to be 96.5 ± 22%.
Still for that read-out and setting: the figure for `O=C1NCCSc2c1sc1ccc(O)cc21` is 92.9 ± 24%; for `C=CC(=O)Nc1cc(Nc2nccc(-c3cn(C)c4ccccc34)n2)c(OC)cc1N(C)CCN(C)C` it is 107 ± 17%; for `CN1CC(O)C2=C/C(=N/NC(N)=O)C(=O)C=C21` (stereo not given) [Carbazochrome] it is 93.7 ± 20%.
Same read-out and setting: next, `O=C1NC(=O)/C(=C/c2cccc(C(F)(F)F)c2)S1`: 112 ± 15%.
The same measure, in the same setting: the figure for `CCOc1cc(/C=C(\C#N)C(N)=O)cc(CSc2ccccc2)c1O` is 101 ± 44%.
Turning to `COc1c(C)c(C(=O)c2ccc(N)c(C(=O)O)c2)n2ccccc12`, the cell viability was determined as 107 ± 23%.
Same read-out and setting: next, `O=C1Nc2ccc(CN3C(=O)CSC3=O)cc2/C1=C/c1cc(CN2CCOCC2)c[nH]1`: 92.3 ± 7.1%; `Nc1nc(NC2CC2)cc(-c2cccc(Cl)c2Cl)n1`: 115 ± 8.1%.
With `O=c1sn(-c2cccc3ccccc23)c(=O)n1Cc1ccccc1` [Tideglusib], the cell viability amounted to 116 ± 9.5%.
As for `C[C@]1(O)C[C@@H](c2nc(-c3ccc4ccc(-c5ccccc5)nc4c3)c3c(N)nccn32)C1` [OSI-906 (Linsitinib)], the cell viability turned out to be 118 ± 12%.
The same measure, in the same setting: next, `CCC[C@H](NC(=O)/C(C#N)=C/c1cccc(Br)n1)c1ccccc1`: 132 ± 32%; `Cc1cc(Nc2nc(N[C@@H](C)c3ccc(F)cc3)c(C#N)cc2F)n[nH]1`: 123 ± 7.3%.
Same read-out and setting: next, `Nc1[nH]nc2nnc(-c3c(-c4ccccc4)nn4ccccc34)cc12`: 95.5 ± 1.6%.
Same read-out and setting: next, `CC(=O)Nc1nc(C)c(-c2ccc(Cl)c(S(=O)(=O)NCCO)c2)s1`: 104 ± 3.5%; `CN(C)Cc1cccc(N=C(c2ccccc2)c2c(O)[nH]c3cc(C(=O)N(C)C)ccc23)c1`: 108 ± 4.4%.
With `Cc1c(NC(=O)c2ccc(C(C)(C)C)cc2)cccc1-c1cn(C)c(=O)c(Nc2ccc(C(=O)N3CCOCC3)cc2)n1`, the cell viability came out at 106 ± 13%.
Take `O=C(O)c1c[nH]c2c(ccc3ccccc32)c1=O`: the cell viability came to 87 ± 11%.
Still for that read-out and setting: the figure for `CCOc1cc(C(=O)N2CCC(N3CCN(C)CC3)CC2)ccc1Nc1ncc2c(n1)N(C1CCCC1)c1ccccc1C(=O)N2C` is 111 ± 7.2%.
On the same count and under the same terms, next, `O=C(Nc1ccccc1C(=O)NC1CCCCNC1=O)c1cc2ccccc2s1` (stereo not given): 98.3 ± 4.7%; `CNC(=O)c1cc(Oc2ccc(NC(=O)Nc3ccc(Cl)c(C(F)(F)F)c3)cc2)ccn1` [Sorafenib]: 53.7 ± 6.9%; `CO[C@H]1C[C@@H]2CC[C@@H](C)[C@@](O)(O2)C(=O)C(=O)N2CCCC[C@H]2C(=O)O[C@H]([C@H](C)C[C@@H]2CC[C@@H](O)[C@H](OC)C2)CC(=O)[C@H](C)/C=C(\C)[C@@H](O)[C@@H](OC)C(=O)[C@H](C)C[C@H](C)/C=C/C=C/C=C/1C` [Rapamycin (Sirolimus)]: 34.4 ± 8.5%.
On the same count and under the same terms, next, `COc1cc(N2CCC(N3CCN(C)CC3)CC2)ccc1Nc1ncc(Cl)c(Nc2ccccc2P(C)(C)=O)n1` [Brigatinib]: 115 ± 41%; `C=CCc1ccc(O)c(-c2ccc(O)c(CC=C)c2)c1` [Honokiol]: 105 ± 5.5%; `COc1cc(Nc2nc3ccccc3nc2NS(=O)(=O)c2ccc(NC(=O)c3ccc(C)c(OC)c3)cc2)cc(OC)c1`: 107 ± 25%.

The subject of another assay is Mv4-11. The assay is described as above. The following applies: 10 nM; 72 h. The essentials:
as §1
As for `Nc1cccc(-c2cc3c(Oc4cccc(O)c4)ncnc3[nH]2)c1`, the cell viability was determined as 112 ± 13%.
As for `CC(CCc1ccccn1)(CCc1ccccn1)C(=O)c1ccccc1`, the cell viability stood at 109 ± 12%.
Still for that read-out and setting: next, `Cc1ncc(CO)c(CO)c1O` [Pyridoxine]: 114 ± 20%.
On the same count and under the same terms, next, `c1ccc2c(-c3cnn4cc(-c5ccc(N6CCNCC6)cc5)cnc34)ccnc2c1`: 112 ± 6.1%; `COc1cc2ncnc(Oc3cccc(NC(=O)Nc4cc(C(C)(C)C(F)(F)F)on4)c3)c2cc1OC`: 113 ± 17%; `O=S(=O)(c1cccc2cnccc12)N1CCCNCC1` [HA-1077 (hydrochloride)]: 112 ± 3.5%.
For `C[C@H]1Oc2cc(cnc2N)-c2c(nn(C)c2C#N)CN(C)C(=O)c2ccc(F)cc21`, the cell viability stood at 112 ± 19%.
On the same count and under the same terms, next, `C[N+](C)(C)CC(=O)O` [Betaine hydrochloride]: 101 ± 9.6%; `N#C/C(=C(/N)Sc1ccc(N)cc1)c1ccccc1C(F)(F)F`: 110 ± 8.3%.
On the same count and under the same terms, the figure for `CCc1cc2c(=O)c(-c3nc4ccccc4s3)coc2c(CN2CCCCC2)c1O` is 123 ± 5.4%; for `CC(=O)c1c(C)c2cnc(Nc3ccc(N4CCNCC4)cn3)nc2n(C2CCCC2)c1=O` it is 105% and 111%.
Same read-out and setting: the figure for `COC(=O)[C@]12CCC(C)(C)C[C@H]1[C@H]1C(=O)C=C3[C@@]4(C)C=C(C#N)C(=O)C(C)(C)[C@@H]4CC[C@@]3(C)[C@]1(C)CC2` [Bardoxolone Methyl] is 104 ± 1.1%; for `Cn1cc(C2=C(c3cccc(N)c3)C(=O)NC2=O)c2ccccc21` it is 113 ± 3.2%; for `COc1cc2c(cc1OC)-c1[nH]nc(Nc3cccc(F)c3)c1C2` it is 116 ± 26%.
With `Cc1c(F)cc(C(=O)NC2CC2)cc1-c1ccc(C(=O)NCC(C)(C)C)cn1`, the cell viability is 118 ± 20%.
The same measure, in the same setting: next, `CNS(=O)(=O)C[C@H]1CC[C@H](N(C)c2[nH]cnc3nccc2-3)CC1` [Oclacitinib]: 107 ± 18%.
With `O=C1NCCSc2c1sc1ccc(O)cc21`, the cell viability worked out at 103 ± 14%.
As to `C=CC(=O)Nc1cc(Nc2nccc(-c3cn(C)c4ccccc34)n2)c(OC)cc1N(C)CCN(C)C`, the cell viability came out at 114 ± 3.5%.
The same measure, in the same setting: the figure for `CN1CC(O)C2=C/C(=N/NC(N)=O)C(=O)C=C21` (stereo not given) [Carbazochrome] is 107 ± 9.7%.
The same measure, in the same setting: next, `O=C1NC(=O)/C(=C/c2cccc(C(F)(F)F)c2)S1`: 119 ± 17%; `CCOc1cc(/C=C(\C#N)C(N)=O)cc(CSc2ccccc2)c1O`: 115 ± 15%; `COc1c(C)c(C(=O)c2ccc(N)c(C(=O)O)c2)n2ccccc12`: 114 ± 7.3%.
Regarding `O=C1Nc2ccc(CN3C(=O)CSC3=O)cc2/C1=C/c1cc(CN2CCOCC2)c[nH]1`, the cell viability stood at 110 ± 8.4%.
On the same count and under the same terms, next, `Nc1nc(NC2CC2)cc(-c2cccc(Cl)c2Cl)n1`: 96.9 ± 4.4%.
`O=c1sn(-c2cccc3ccccc23)c(=O)n1Cc1ccccc1` [Tideglusib]: the cell viability stood at 95.4 ± 20%.
On to `C[C@]1(O)C[C@@H](c2nc(-c3ccc4ccc(-c5ccccc5)nc4c3)c3c(N)nccn32)C1` [OSI-906 (Linsitinib)], for which the cell viability was 116 ± 12%.
On the same count and under the same terms, next, `CCC[C@H](NC(=O)/C(C#N)=C/c1cccc(Br)n1)c1ccccc1`: 115 ± 11%; `Cc1cc(Nc2nc(N[C@@H](C)c3ccc(F)cc3)c(C#N)cc2F)n[nH]1`: 99.4 ± 3.3%; `Nc1[nH]nc2nnc(-c3c(-c4ccccc4)nn4ccccc34)cc12`: 109 ± 11%.
Still for that read-out and setting: the figure for `CC(=O)Nc1nc(C)c(-c2ccc(Cl)c(S(=O)(=O)NCCO)c2)s1` is 97.8 ± 21%; for `CN(C)Cc1cccc(N=C(c2ccccc2)c2c(O)[nH]c3cc(C(=O)N(C)C)ccc23)c1` it is 111 ± 12%; for `Cc1c(NC(=O)c2ccc(C(C)(C)C)cc2)cccc1-c1cn(C)c(=O)c(Nc2ccc(C(=O)N3CCOCC3)cc2)n1` it is 115 ± 8.8%.
For the molecule `O=C(O)c1c[nH]c2c(ccc3ccccc32)c1=O`, the cell viability was 106 ± 6.8%.
Regarding `CCOc1cc(C(=O)N2CCC(N3CCN(C)CC3)CC2)ccc1Nc1ncc2c(n1)N(C1CCCC1)c1ccccc1C(=O)N2C`, the cell viability stood at 96.1 ± 19%.
Same read-out and setting: the figure for `O=C(Nc1ccccc1C(=O)NC1CCCCNC1=O)c1cc2ccccc2s1` (stereo not given) is 103 ± 1.5%.
In the case of `CNC(=O)c1cc(Oc2ccc(NC(=O)Nc3ccc(Cl)c(C(F)(F)F)c3)cc2)ccn1` [Sorafenib], the cell viability worked out at 47.8 ± 9.4%.
The same measure, in the same setting: the figure for `CO[C@H]1C[C@@H]2CC[C@@H](C)[C@@](O)(O2)C(=O)C(=O)N2CCCC[C@H]2C(=O)O[C@H]([C@H](C)C[C@@H]2CC[C@@H](O)[C@H](OC)C2)CC(=O)[C@H](C)/C=C(\C)[C@@H](O)[C@@H](OC)C(=O)[C@H](C)C[C@H](C)/C=C/C=C/C=C/1C` [Rapamycin (Sirolimus)] is 43.3 ± 15%; for `COc1cc(N2CCC(N3CCN(C)CC3)CC2)ccc1Nc1ncc(Cl)c(Nc2ccccc2P(C)(C)=O)n1` [Brigatinib] it is 108 ± 28%; for `C=CCc1ccc(O)c(-c2ccc(O)c(CC=C)c2)c1` [Honokiol] it is 112 ± 14%.
Same read-out and setting: next, `COc1cc(Nc2nc3ccccc3nc2NS(=O)(=O)c2ccc(NC(=O)c3ccc(C)c(OC)c3)cc2)cc(OC)c1`: 116.8 ± 0.41%.

In general, cell viability refers to a read-out of living cells in per cent, often relative to untreated cells.

The values are drawn from the supplement of paper PMC8699584.
